Shown are actives, neighbours in structure and some others; about 9.3% of the full set was active somewhere.
FMDV inh: foot and mouth disease virus antiviral activity; Potency, µM (doses to about 57.9 µM), for the others: at the highest dose activity change, negative = inhibition, hits mostly inhibitors; FMDV antiviral cell-based qHTS; 1.2% of 410,000 active; calls by dose curve; tested in HEK293T cells; further: read-out not given here; potency means the concentration at half of the fitted maximal effect; nearly all actives have a fitted effect of over 45% in size
HCMV inh: inhibitors of human cytomegalovirus; activity change, negative = inhibition, % at 57.5 µM; HFF cells, HCMV-luciferase reporter, 72 h; hits give low values; 4.5% of 410,000 active; AID 1259415; in the data active means activity change below about -60%; inconclusive means no clear call, values can overlap the other calls; inactive means above about -39%
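Compounds were evaluated in HFFs infected with an HCMV luciferase reporter virus (MOI 1 PFU/cell). Luciferase in lysates collected 72 h post infection served as the replication measure.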
Vaccinia Venus: inhibitors of vaccinia virus (Venus reporter). Vaccinia virus Venus reporter expression, fluorescence. Potency, µM (series often up to 36.5 µM), for inactives: at the highest dose activity change, negative = inhibition, most hits filed as inhibitors. 0.46% of 330,000 active. AID 720580; calls by dose curve; tested in A549 cells; further: potency means the concentration at half of the fitted maximal effect; nearly all actives have a fitted effect of over 30% in size
VACV mCherry inh: inhibitors of vaccinia virus infection (mCherry reporter signal) | Vaccinia virus mCherry reporter infection, fluorescence | Potency, µM (top dose mostly 36.5 µM), for the others: at the top dose activity change, negative = inhibition, most hits filed as inhibitors | 0.63% of 310,000 active; calls by dose curve; tested in A549 cells; further: potency means the concentration at half of the fitted maximal effect; nearly all actives have a fitted effect of over 35% in size
Sm TGR inh: S. mansoni TGR enzyme inhibition; purified TGR, DTNB reduction, TNB absorbance 405 nm; 3% of 360,000 active; Potency, µM (titrated, usually from 114 µM), for inactives: at the highest dose activity change, negative = inhibition, actives largely listed as inhibitors; Q962Y6; AID 485364; further: potency means the concentration at half of the fitted maximal effect; nearly all actives have a fitted effect of over 60% in size
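Kinetic colorimetric format: TGR-catalysed, NADPH-driven DTNB reduction monitored via TNB absorbance. Enzyme dispensed at 20 nM; compound exposure 15 min at room temperature before reaction start.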
HCV inh: HCV inhibition | Huh7.5.1 HCVcc-Cre infection, luciferase reporter, 44 h | Potency, µM (doses to about 41.8 µM), for inactives: at the highest dose activity change, negative = inhibition, hits mostly inhibitors | 3.4% of 340,000 active | AID 651820; further: potency means the concentration at half of the fitted maximal effect
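Reporter virus HCVcc-Cre (~0.5 moi) infects cells exposed to compound; seeding density 1,000 cells/well with 4 h settling beforehand. Luminescence, 15 sec read, taken 44 h post-infection following a 15 min RT substrate incubation.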
Starred values were filed as active, the others as inactive; i = inactive; ? = inconclusive; . = no result given. Unless noted, the call rests on the fitted dose curve; in most records, active means well fitted curve in the direction sought with a large enough effect; inconclusive means small, poorly fitted or top-dose-only effect, or another doubt; inactive means no such curve, though single readings can be large; an effect the other way counts as inactive or inconclusive. On the % scale 0 is the no-effect control and ±100 the full control effect.

SMILES	FMDV inh	HCMV inh	Vaccinia Venus	VACV mCherry inh	Sm TGR inh	HCV inh
c1cncc(Nc2nc(-c3cccnc3)cs2)c1	23%	-6	-24%	i	0%	?
O=C(Nc1ccncc1)Nc1cccc(C(F)(F)F)c1	-1%	-80*	.	.	-3%	-25%
CC(=O)c1c(C)[nH]c(C(=O)OCCOc2ccccc2)c1C	-81%	?	-5%	-11%	1%	8.9µM*
CCCCNC(=O)C1(C)CCC(=O)N1CCOC (stereo unspecified)	-1%	2	-8%	10%	.	.
COCCn1c(-c2ccc(OC)cc2)nc2oc3cc(OC)ccc3c(=O)c2c1=O	-5%	-19	.	.	5%	10%
CCCN(CC(=O)Nc1ccccc1C)C(=O)CCl	13µM*	-99*	4.5µM*	4.5µM*	14µM*	7.1µM*
COc1cccc(C(=O)Nc2ccc(Cl)c(-c3nc4ccccc4[nH]3)c2)c1	?	-89*	?	-22%	7%	.
FC(F)Sc1ccc(NC(=S)NCC2CCCCC2)cc1	9%	-97*	.	.	1%	32µM*
O=[N+]([O-])c1ccc(SCc2ccncc2)nc1	8%	-84*	-16%	-20%	-9%	19%
Cc1cc(Br)cc(C)c1NC(=O)c1ccc(C#N)cc1F	-8%	-33	-16%	-10%	.	-10%
O=C(CSc1n[nH]c(=O)n1C1CC1)Nc1ccc(F)c([N+](=O)[O-])c1	-27%	-29	-16%	-4%	-3%	0%
CC(C)CC(=O)Nc1nnc(SCC(=O)Nc2nccs2)s1	-11%	-63*	-7%	-22%	-2%	.
COc1ccc2c(c1)[C@H]1[C@H](CO2)[C@H](c2ccccc2)[C@]2(C)C(=O)Nc3cc(OC)c(OC)cc3C(=O)N12	-29%	?	?	?	-18%	10µM*
CCOc1ccc(-c2nnc(SCC(=O)NCc3ccc(Cl)cc3)o2)cc1	11%	10	-12%	-19%	14µM*	.
Cc1cc(C(=O)C(C)OC(=O)c2ccc(NC(=O)CC#N)cc2)c(C)n1-c1ccccc1 (stereo unspecified)	16µM*	-63*	-19%	?	6%	?
COc1ccc(C2(CNC(=O)C(=O)Nc3cccc(C(F)(F)F)c3)CCCC2)cc1OC	?	-10	-9%	-13%	9%	.
Oc1ccccc1-c1cc(-c2cccc(F)c2)n[nH]1	18%	212	.	.	-15%	?
O=C1COc2ccc(C(=O)COC(=O)c3nc(Cl)ccc3Cl)cc2N1	-20%	-14	-3%	-6%	14µM*	-11%
O=C(CSc1nccn1-c1ccc(Cl)cc1)Nc1ccc2c(c1)OCO2	?	-23	-16%	.	5%	?
CCCCn1c(N)c(N(CCOC)C(=O)c2ccc(-n3c(C)ccc3C)cc2)c(=O)[nH]c1=O	3%	?	-12%	i	40µM*	?
COc1ccc(C(=O)Nc2ccc3nc(SCC(=O)N(C)c4ccccc4)sc3c2)cc1	35µM*	-74*	?	-18%	16%	.
CC(C)c1ccc(NC(=O)Nc2nc(C(N)c3ccccc3Cl)cs2)cc1 (stereo unspecified)	?	-70*	-24%	-1%	.	.
C=CCOc1ccc(CN(C)C(=O)CNC(=O)c2ccc(-c3ccccc3)cc2)cc1	13µM*	-81*	-30%	i	-8%	11µM*
O=C(NCCc1nnc2ccc(N3CCCCCC3)nn12)c1ccccc1	-7%	?	-15%	i	-22%	-9%
O=c1[nH]c(SCc2ccccc2Cl)nc2c1CCC2	-5%	18	.	.	0%	-21%
CCOc1ccc(-c2nonc2NC(=O)c2oc3cc(C)c(C)cc3c2C)cc1OCC	-15%	-23	-11%	-15%	0%	.
CCCNC(=O)C1CC(c2ccc(C(F)(F)F)cc2)=NO1 (stereo unspecified)	13%	17	-2%	i	18%	-10%
